Over roughly 59,000 sequences, the read-out has its median near -0.00055; the lowest 2% begin near -2. The sample as a whole holds a higher share of the lowest values than the screen did.
Experiment: Identification of proteins required for the processing of the EWS-FLI1 nascent transcript;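 further: robust z of luciferase light less the median z of siRNAs with the same seed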
Conditions: TC32 Ewing sarcoma NR0B1-luc vs CMV-luc (EWS-FLI1 target promoter against control promoter), 48 h; screened at 20 nM (by protocol)
Method: Ewing sarcoma (ES) cells depend on the EWS-FLI1 fusion transcription factor for cell survival. Using an assay of EWS-FLI1 activity and genome-wide siRNA screening we have identified proteins required for the processing of the EWS-FLI1 nascent transcript. Parallel genome-wide siRNA-mediated RNAi screens were conducted in Ewing sarcoma TC32 cell lines expressing a luciferase (luc) reporter protein driven by either the promoter of the EWS-FLI1 target gene NR0B1 (TC32-NR0B1-luc) or the CMV promoter (TC32-CMV-luc). Luciferase activity was assessed 48 hours post siRNA-transfection.
Twenty microl of serum-free media containing Lipofectamine RNAiMax (0.05 microl) was added to wells containing siRNA (0.8 pmol). Lipid and siRNA were allowed to complex for 45 min at ambient temperature before addition of 600 cells in RPMI-1640, 20% FBS to yield final transfection mixtures containing 20 nM siRNA in RPMI-1640, 10% FBS. Luciferase expression was measured using OneGlo (Promega, Madison, WI). The genome-wide screening campaign was conducted using Ambion's human genome library version 4.1 (Ambion, Austin TX). This library targets approximately 21000 human genes, three siRNAs per gene. Each siRNA is arrayed in an individual well of a 384-well plate. Parallel transfections were conducted in TC32-NR0B1-luc and TC32-CMV-luc cell lines and luciferase expression (OneGlo, Promega) was assayed 48 h later on a PerkinElmer Envision 2104 Multilabel plate reader (PerkinElmer, Waltham, MA). Qiagen's AllStars Negative control was incorporated on all screening plates for normalization (16 wells per plate). Qiagen, Germantown, MDsiGL4 was incorporated as a positive transfection control (16 wells per plate) on all plates. […] The raw luciferase data for the NR0B1- and CMV-luc screens were normalized and z-score-MAD transformed using standard methods (Chung et al., 2008). The miRNA-like seed sequence of every siRNA was determined and the median z-score for all siRNA sequences with the same seed sequence was calculated. This z-score was subtracted from the z-score associated with each siRNA with that seed sequence to generate a seed-adjusted z-score value (Z) that was used when the results for the three siRNAs corresponding to each gene were compared (Marine et al., 2012)

Sequence	seed-corrected z-score
UAUCUUUCUCAGGAGUUUG against OR2T10	-0.23
UUCUGUUCUACCUCGCUUC against WDR60	-1.36
UUGUAAGCUGGAUCGAUCC against ACACB	0.0997
ACAUCAACCACUACAGUGC against PCDHB7	-0.314
UUCGAUACCAGCCGGUAGC against F8A2	-12.9
UUCUUUCAAAUUUCGGUUG against SOX13	0.262
UUUGCCUCUUUCCUCAACC against ZBTB16	-2.32
ACGAUUACAACUUCGAUCC against DOCK7	1.63
UCUUUGAACAGGAUAAACC against HNRNPAB	0.756
UGAGAUAUGCGACAGAUGG against ACOX2	-0.67
UUUGUGCUGCUUGUUCUCG against ADCK3	-1
UAUUGUAGAUUGAACAGCC against NSMCE2	0.561
UAACCUUCAACUCGCUGCC against NYNRIN	-1.01
UUAUUUAUUGCCGCUCAGG against SFTA2	-2.64
AAUGCUCCAAGACUGGAGG against PTCRA	-1.44
UCUUUGUUCCAUCAUGACC against NDUFAF7	0.211
AUGGUCUUGCCAUCUACCG against RABL2A	-2.05
UCCGUUAUUAGCAUCUGCC against 6-Mar	-0.0888
UCCAGCUGAACUGUCACUC against TBX10	-0.201
UUUUGAGUGGGUAUCAACC against VIM	0.533
UAAAGGCAUAGUUUCCCUG against RGS7BP	-2.71
UAAACUGCACUUUCCACGG against C12orf49	-2.69

Sequence	seed-corrected z-score
UAAGAUGAUCGUGAACUUG against RPL39L	0.982
UAGGCAAAAACAGUCCACC against B3GNT8	-0.0844
UGAGCCUUGAGUGCACUGG against LOC729047	0.713
AUACUGGACACUCUUGCCG against RNF5	-2.86
UCUAGAUACUUAAUGGUGC against LAMP2	0.192
UCCACUUAAACACUCCUCC against DCLRE1C	-2.25
UCAGCUUCUACUCCGGUCU against DAPP1	-1.25
UCCACGAAUAGCAAUAUGC against KIDINS220	-1.19
UACCCAUCAAAGCAAUCGC against LTBP1	-0.403
UUGUUGGACAGUUGAAUCG against SEC62	0.834
UCCAGUAGCACCAUAGUUC against ZNF449	-0.629
UUCUUCUCGGCCUGUUUCC against RPL13A	0.511
UUGUAUACAAGUGUCCACC against KCTD6	-2.54
UGCAGUACUGAAGAUAACG against EOGT	-1.09
AAUAGAUUCAACAAGGGUG against BCL10	1.13
AAUAUUGUAAGAAGAAGGG against NT5C3B	0.882
ACAGUUUCGAAGGCGAAUG against ABCB9	-1.83
UAGGUUGCAUCAUAGAGGG against CFL1	-2.11
UCAGCAGAUCUUGACAGUC against LYZL6	0.253
AAGUGGACUUGAGAUGUGG against PPP1R1A	-0.084
UUUGUCUCUGCGGAGGUUC against EIF3D	-0.479
AGUUUCUCAAUGUCUGGGC against PAGR1	-3.83

Sequence	seed-corrected z-score
UAAGAUAUGAACUCUGACG against ZNF234	0.548
UUUGUCUUUUGCAUCUUUC against SFPQ	-2.66
UUGUUAACCAAGACAACGC against SNAPIN	0.13
UCAUGUAUAAACAGUCGCC against ALDH7A1	0.368
UCUCGUUCGGUAAUCUUCC against PPP2R2C	-0.613
UAGGUGAACAUCAUGACGC against ITGB5	-0.131
UCGUGCUACACCAUGAGUC against CTTNBP2	0.0923
UACUGAACACUGGAAAUUC against FGFBP2	1.53
UCUUGUCCAAGACUCCUUC against SMTN	-0.516
UGUCGAAACAGGAGGCGCU against ZNF579	-1.11
UAGCAUGAAACUUUUGUUG against STK35	0.199
UGCUAUAUCUAGAUGUUCC against RMDN2	-0.178
UUGGGAAGCAGGUGCAUGC against LAIR1	-2.03
AUCGUGAAGAGAUACUCCG against MAPKBP1	0.318
AGAGUUAAUUGGUAUGUCC against GIGYF1	0.0611
UUACUUAGAGGAGAUACCA against IGFBP7	-0.294
UUUCGUUGGACUUACUUGG against SPP1	-0.831
UGAGAGUUCAUAGCGUAUC against RCE1	-0.494
UUUAUAAAGAGGGUGGAUC against SGCB	-0.0761
UAUGUUCAGCUCGCAUUUC against CMAS	0.259
UAAGAAAUGACGUGUGCUG against PTGDR2	0.0522
UAUGACAUCGGAGACCUUC against MEN1	0.259

Sequence	seed-corrected z-score
UUUCGAACACGAAACAUUC against LOC340089	-0.0497
UCCCAAGUCGCUCAAGUUC against LOC389834	0.29
UUUCUUAUUGUUGCGGCAG against SNRPD2	-2.78
AUAACGAUGCUUUAUGUGG against ABHD1	-0.139
AAUUGUCGUAGUCAGUAUC against PAEP	-0.99
UUAGAAAUGCAAAUAAACU against TMSB15A	0.478
AAACUACCCAAUUGUAAUC against OR9A4	0.66
UCAGCUGAUAUCUUGUUGC against UBOX5	0.0283
UGCAGUAGAAUUUACACGC against RB1	-2.42
UCUGGAUCAAAGGGUGUUG against TMEM134	-4.42
UCCGCUUUAACCCUGCUUC against PRDM2	-0.723
AUGACUUUAGGUCGCAUCG against FBXL12	-13.4
ACAGAUAUCACAGGUAACC against MCU	0.266
UUUGAUAUGAUGUUCCACC against DDX50	-0.378
UUUCAGAUCAUACUCGCCG against VPS33B	0.89
AAUCAGUCAGGUAAAUGCC against ENTPD1	0.248
UUCAGUACCAGGCUGGGUG against COMT	0.499
UUUUUCCAUACUUCAAGCC against QRICH1	-0.708
UUGGGUACCUCAGUCCACA against SNRPD2	-2.98
